In experiment [1] the target is Lysosomal acid glucosylceramidase (Homo sapiens) (UniProt P04062). Briefly: Glucocerebrosidase-p2 (AID 348; in the data active = potency below about 10 µM; also: potency is read from the fitted curve at half-maximal effect). The note with it: purified GBA, blue fluorogenic substrate, 40 min. The method, boiled down:
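Compounds titrated from 0.6 nM upwards against 0.2 nM enzyme in pH 5.9 citric acid/KH2PO4, taurocholate, tween-20; blue fluorogenic substrate 80 uM, 40 min room temperature, stopped and read Ex 365/Em 440 for AC50.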

Experiment [2] in a line: AP1 Signaling Pathway (AID 357; active = well fitted curve in either direction with a large enough effect, not every such curve was filed as active;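 also: ME-180 reporter cells stimulated with EGF at its EC50 level; % is scaled to controls: 0 for no effect and ±100 for the full control effect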). The settings on record: ME-180 (cervical carcinoma) AP-1-bla reporter, EGF-induced, beta-lactamase ratio, 5 h; at 7.69 µM (top of the series) unless noted. The method, boiled down:
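First, ME-180 AP-1-bla cells were cultured overnight at 37 °C in low-serum Opti-MEM. Next, titrated compounds with EC50 EGF were incubated 5 hours. Finally, CCF4 was added for 2.5 hours and the 460/530 nm ratio recorded.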

Experiment [3] has as its target Cytochrome P450 1A2 (Homo sapiens) (UniProt P05177). The experiment can be described thus: p450-cyp1a2 (AID 410; calls by dose curve; also: potency is read from the fitted curve at half-maximal effect). Put shortly:
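20nM CYP1A2 with 100uM Luciferin-ME (at Km) in 100mM KPO4; compound preincubated 10 min, NADPH regeneration added, 60 min at room temperature. Luciferin quantified by luminescence after detection reagent; normalized to 57 uM furafylline.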

Experiment [4] can be described thus: NFAT Signaling Pathway (AID 444; active = well fitted curve in either direction with a large enough effect, not every such curve was filed as active;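 also: carbachol stimulus at about its EC50 of 1 µM final; % is scaled to controls: 0 for no effect and ±100 for the full control effect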). The settings on record: Jurkat NFAT-bla M1, carbachol, beta-lactamase ratio, 5 h; at 7.69 µM (top of the series) unless noted. The method, boiled down:
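Jurkat cells with NFAT-driven β-lactamase reporter and co-expressed M1 receptor, stimulated with carbachol (final 1 uM, ~EC50), compound titration, 5 h at 37 °C. CCF4 loaded 1 h at RT; 460/530 nm ratio gave %activity and AC50.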

A short description of experiment [5]: Stat Signaling Pathway (AID 446; active = well fitted curve in either direction with a large enough effect, not every such curve was filed as active;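 also: ME-180 cervical cancer cells given 40 pM IL-6 alongside compound; SIE-controlled beta-lactamase reporter measured as 460/530 nm FRET emission ratio; % is scaled to controls: 0 for no effect and ±100 for the full control effect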). The method, boiled down:
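ME-180 cells carrying a SIE-driven beta-lactamase reporter are stimulated with 40 pM IL-6 for 5 h at 37C in the presence of compound. The 460/530 nm FRET substrate ratio is read after 2.5 h at RT. Data are normalised to 300 pM IL-6 and to 125 nM JAK inhibitor controls.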

Experiment [6] concerns the target Glucocorticoid receptor (Homo sapiens) (UniProt P04150). Briefly: GR-GFP Redistribution (AID 450;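 active = compounds whose dose series gives a full or clear partial fitted curve of increased nuclear translocation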; also: potency is read from the fitted curve at half-maximal effect). The note with it: U2OS GR-GFP nuclear translocation, laser cytometry, 2 h.
For experiment [7] the target is unchanged. The experiment can be described thus: GR-EFC Redistribution (AID 451; calls by dose curve; also: potency is read from the fitted curve at half-maximal effect). The settings on record: CHO-K1 GR-EFC translocation, beta-gal luminescence, 2 h. Put shortly:
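CHO-K1 cells expressing nuclear EA and GR-ED fragments of b-gal; compounds titrated up to 46 uM final, 2 h at 37 C. GR nuclear translocation read as complemented b-gal luminescence after 1 h RT detection.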

For experiment [8], the target named is Mitogen-activated protein kinase 10 (Mus musculus) (UniProt Q61831). Briefly: JNK3 AlphaScreen Assay (AID 530; active = well fitted curve in either direction with a large enough effect, not every such curve was filed as active;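 also: kinase came from lysate of stimulated human HepG2 cells; signal reports phosphorylation of biotinylated GST-cJun 1-79 at Ser73 with 10 µM ATP; % is scaled to controls: 0 for no effect and ±100 for the full control effect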). Put shortly: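 Pre-activated (IL-1β/TNFα) JNK3 in HepG2 lysates phosphorylates biotin-GST-cJun(1-79), 10 uM ATP; anti-phospho-cJun(Ser73) AlphaScreen read at room temperature, pH 7.6 Tris buffer. Compounds pre-incubated 15 min as titrations.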
In experiment [9] the target is 3',5'-cyclic-AMP phosphodiesterase 4B (Homo sapiens) (UniProt Q07343). The experiment can be described thus: qHTS Assay for Inhibitors of PDE-IV (AID 607; active = well fitted activation curve with a large enough effect in the main read-out, with a control signal flat, not every such curve was filed as active; also: % of control where 0% means no effect). The method, boiled down:
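HEK293 ACTOne cells with CNG channel (1000/well), endogenous PDE4; membrane potential dye, compounds up to 22.9 uM final. Fluorescence Ex 535/Em 590; RO 20-1724 (100 uM final) as reference.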

For experiment [10], the target named is Cytochrome P450 3A4 (Homo sapiens) (UniProt P08684). Briefly: qHTS Assay for Inhibitors and Substrates of Cytochrome P450 3A4 (AID 884). Also: potency is read from the fitted curve at half-maximal effect; nearly all actives have a fitted effect of over 50% in size. Put shortly: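 20 nM human CYP3A4 with 25 uM Luciferin-PPXE (at KM) in 200 mM KPO4, preincubated 10 min with compound; NADPH regeneration started a 60 min RT reaction. Luciferin detected by luminescence, normalized to 57 uM ketoconazole as full inhibition.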
Background: qHTS replaces the single test concentration by a dilution series.

Experiment [11] shares this target. Briefly: qHTS Assay for Activators of Cytochrome P450 3A4 (AID 885). Also: nearly all actives have a fitted effect of over 65% in size. Put shortly: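 Human CYP3A4 (20 nM) with Luciferin-PPXE at 25 uM (its KM) in 200 mM KPO4; 10 min compound preincubation, then NADPH regeneration and 60 min reaction at RT. Luciferin read by luminescence; normalized to 57 uM ketoconazole full inhibition.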
Experiment [12] has as its target Cytochrome P450 2D6 (Homo sapiens) (UniProt P10635). Briefly: qHTS Assay for Inhibitors and Substrates of Cytochrome P450 2D6 (AID 891). Also: potency is read from the fitted curve at half-maximal effect; nearly all actives have a fitted effect of over 60% in size. Put shortly:
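Human CYP2D6 (5 nM) with 30 uM Luciferin-ME EGE (at Km) in 100 mM KPO4, compound preincubated 10 min, then NADPH regeneration system for 60 min at room temperature. Luciferin read by luminescence; normalized to 1.43 uM quinidine.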

For experiment [13], the target named is Dual specificity protein kinase CLK4 (Homo sapiens) (UniProt Q9HAZ1). Briefly: qHTS Assay for Inhibitors of CDC-like Kinase 4 (Kinase-Glo Assay) (AID 1770). Also: nearly all actives have a fitted effect of over 65% in size. Also: potency is read from the fitted curve at half-maximal effect. The method, boiled down:
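Luminescent ATP-depletion read-out (Kinase-Glo) after 4.5 h room-temperature reaction of Clk4 (25 nM final) with RS peptide (100 uM) and ATP (1 uM), pH 7.5 Tris buffer with MgCl2 and DTT.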

Experiment [14] shares this target. Briefly: qHTS Assay for Inhibitors of CDC-like Kinase 4 (ADP-Glo Assay) (AID 1771). Also: nearly all actives have a fitted effect of over 70% in size. Also: potency is read from the fitted curve at half-maximal effect. The method, boiled down:
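25 nM Clk4 with 100 uM RS repeat peptide and 1 uM ATP (final) in buffer with 2 mM MgCl2, 0.5 mM EGTA, 2.5 mM DTT, 0.01% Triton X-100; 1 h at room temperature; ADP-Glo luminescence for ADP formed.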

Experiment [15] has as its target Ubiquitin carboxyl-terminal hydrolase 1 (Homo sapiens) (UniProt O94782). The experiment can be described thus: Inhibitors of USP1/UAF1: Pilot qHTS (AID 504865).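 Also: rhodamine fluorescence freed from ubiquitin-rhodamine substrate followed over time; top concentration of the series differs between compounds; % is scaled to controls: 0 for no effect and ±100 for the full control effect; nearly all actives have a fitted effect of over 35% in size.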 The method, boiled down: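 Deubiquitinase activity followed as kinetic rhodamine fluorescence release from 150 nM Ub-Rho. 1 nM USP1/UAF1 with compound, after 15 min room-temperature preincubation, in HEPES pH 7.8 buffer containing TCEP, EDTA, BSA and Tween-20.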

The target in experiment [16] is Dual specificity protein kinase CLK4 (Homo sapiens) (UniProt Q9HAZ1). Briefly: qHTS Assay for Inhibitors of CDC-like Kinase 4 (ADP-FP Assay) (AID 1795).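 Also: recombinant human CLK4 phosphorylating RS repeat peptide at 1 µM ATP; % is scaled to controls: 0 for no effect and ±100 for the full control effect; nearly all actives have a fitted effect of over 60% in size.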 The method, boiled down: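 Kinase activity was measured as ADP production using Transcreener orange tracer (4 nM) and ADP antibody (1 ug/mL) fluorescence polarization, with ADP calculated from a calibration curve. The 1 h reaction contained 6.25 nM Clk4, 1 uM ATP and 100 uM RS peptide at pH 7.5 with Mg2+.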

In experiment [17] the target is Cytochrome P450 2C19 (Homo sapiens) (UniProt P33261). Briefly: qHTS Assay for Inhibitors and Substrates of Cytochrome P450 2C19 (AID 899). Also: potency is read from the fitted curve at half-maximal effect; nearly all actives have a fitted effect of over 60% in size. Put shortly: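 Signal comes from luciferase acting on luciferin released by CYP2C19-mediated hydroxylation of Luciferin-H EGE, 10uM (KM). Assay mix: 5nM enzyme, 50mM KPO4; 60 min at 37C with NADPH regeneration. Data normalized against 57uM ketoconazole.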

We go through seven molecules from PubChem BioAssay (NCATS).

Unmarked numbers belong to inactive results. Inconclusive results are not listed. The source made the active and inactive calls. Unless noted, calls follow the shape of the dose curve; as a rule, active = well fitted curve in the direction sought with a large enough effect; inconclusive = small, poorly fitted or top-dose-only effect, or another doubt; inactive = no such curve, though single readings can be large; an effect the other way counts as inactive or inconclusive.

Chain of Ubiquitin carboxyl-terminal hydrolase 1 (Homo sapiens) (O94782 whole entry, looked up): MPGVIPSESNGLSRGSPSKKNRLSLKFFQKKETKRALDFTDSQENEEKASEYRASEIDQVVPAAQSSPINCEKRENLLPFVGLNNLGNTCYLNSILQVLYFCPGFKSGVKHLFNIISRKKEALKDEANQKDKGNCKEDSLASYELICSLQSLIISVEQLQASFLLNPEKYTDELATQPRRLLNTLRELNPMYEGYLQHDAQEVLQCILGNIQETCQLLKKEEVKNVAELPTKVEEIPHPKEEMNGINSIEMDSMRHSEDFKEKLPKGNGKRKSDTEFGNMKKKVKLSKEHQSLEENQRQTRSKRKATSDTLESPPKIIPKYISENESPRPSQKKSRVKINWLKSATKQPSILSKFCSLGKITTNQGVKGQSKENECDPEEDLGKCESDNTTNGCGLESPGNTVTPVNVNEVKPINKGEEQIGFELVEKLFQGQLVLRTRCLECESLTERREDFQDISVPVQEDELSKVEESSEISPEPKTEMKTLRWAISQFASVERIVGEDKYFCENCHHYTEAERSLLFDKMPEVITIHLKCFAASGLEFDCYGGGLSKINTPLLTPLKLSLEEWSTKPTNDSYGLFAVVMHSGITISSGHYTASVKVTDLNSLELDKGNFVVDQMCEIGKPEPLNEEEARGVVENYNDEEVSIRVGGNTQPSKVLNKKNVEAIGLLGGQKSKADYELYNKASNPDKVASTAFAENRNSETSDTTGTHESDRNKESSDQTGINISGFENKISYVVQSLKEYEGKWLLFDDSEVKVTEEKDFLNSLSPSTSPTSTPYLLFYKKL
Chain of Dual specificity protein kinase CLK4 (Homo sapiens) (Q9HAZ1 whole entry, looked up): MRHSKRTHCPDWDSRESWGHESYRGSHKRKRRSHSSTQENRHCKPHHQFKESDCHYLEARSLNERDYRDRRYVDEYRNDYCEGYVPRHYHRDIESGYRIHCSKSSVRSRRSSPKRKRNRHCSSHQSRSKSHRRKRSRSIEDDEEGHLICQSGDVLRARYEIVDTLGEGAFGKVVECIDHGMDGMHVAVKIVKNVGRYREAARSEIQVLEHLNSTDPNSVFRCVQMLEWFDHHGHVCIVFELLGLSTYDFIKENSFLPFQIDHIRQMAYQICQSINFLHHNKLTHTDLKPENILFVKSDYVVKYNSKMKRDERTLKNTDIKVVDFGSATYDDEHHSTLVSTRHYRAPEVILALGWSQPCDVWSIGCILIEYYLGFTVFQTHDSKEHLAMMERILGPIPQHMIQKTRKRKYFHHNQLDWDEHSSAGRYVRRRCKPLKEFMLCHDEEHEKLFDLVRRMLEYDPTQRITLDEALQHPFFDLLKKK
Chain of Lysosomal acid glucosylceramidase (Homo sapiens) (P04062 whole entry, looked up): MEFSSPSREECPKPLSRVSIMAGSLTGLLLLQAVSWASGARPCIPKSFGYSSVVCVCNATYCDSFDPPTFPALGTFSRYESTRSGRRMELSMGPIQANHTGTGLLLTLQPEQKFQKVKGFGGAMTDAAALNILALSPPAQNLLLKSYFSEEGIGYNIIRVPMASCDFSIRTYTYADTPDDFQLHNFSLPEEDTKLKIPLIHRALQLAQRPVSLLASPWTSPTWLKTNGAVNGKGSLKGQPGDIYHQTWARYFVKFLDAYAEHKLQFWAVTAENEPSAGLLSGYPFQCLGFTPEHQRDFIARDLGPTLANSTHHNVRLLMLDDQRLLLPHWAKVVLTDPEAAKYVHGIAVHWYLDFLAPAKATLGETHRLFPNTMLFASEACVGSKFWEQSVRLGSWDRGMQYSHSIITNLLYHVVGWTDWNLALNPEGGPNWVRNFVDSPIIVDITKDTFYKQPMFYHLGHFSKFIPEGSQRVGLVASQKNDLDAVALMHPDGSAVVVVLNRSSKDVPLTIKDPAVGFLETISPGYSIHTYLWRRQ
Chain of 3',5'-cyclic-AMP phosphodiesterase 4B (Homo sapiens) (Q07343 whole entry, looked up): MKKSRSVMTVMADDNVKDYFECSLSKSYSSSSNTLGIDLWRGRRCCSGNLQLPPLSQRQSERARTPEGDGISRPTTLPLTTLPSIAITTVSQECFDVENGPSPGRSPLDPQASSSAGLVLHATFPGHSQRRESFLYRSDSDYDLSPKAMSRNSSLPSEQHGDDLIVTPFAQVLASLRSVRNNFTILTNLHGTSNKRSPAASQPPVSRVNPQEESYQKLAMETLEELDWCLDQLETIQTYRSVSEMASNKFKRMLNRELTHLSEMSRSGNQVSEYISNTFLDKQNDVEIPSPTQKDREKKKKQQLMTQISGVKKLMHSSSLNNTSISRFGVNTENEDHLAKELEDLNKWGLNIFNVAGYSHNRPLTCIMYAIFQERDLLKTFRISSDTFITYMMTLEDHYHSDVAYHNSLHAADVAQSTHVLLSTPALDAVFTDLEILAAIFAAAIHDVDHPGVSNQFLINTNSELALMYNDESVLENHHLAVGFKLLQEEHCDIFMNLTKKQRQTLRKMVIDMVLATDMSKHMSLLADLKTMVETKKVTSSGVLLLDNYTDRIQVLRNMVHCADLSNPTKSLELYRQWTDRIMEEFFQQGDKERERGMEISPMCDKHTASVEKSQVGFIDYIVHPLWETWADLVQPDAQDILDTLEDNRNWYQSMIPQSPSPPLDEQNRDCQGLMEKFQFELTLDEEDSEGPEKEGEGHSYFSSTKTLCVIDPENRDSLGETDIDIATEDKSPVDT
Chain of Glucocorticoid receptor (Homo sapiens) (P04150 whole entry, looked up): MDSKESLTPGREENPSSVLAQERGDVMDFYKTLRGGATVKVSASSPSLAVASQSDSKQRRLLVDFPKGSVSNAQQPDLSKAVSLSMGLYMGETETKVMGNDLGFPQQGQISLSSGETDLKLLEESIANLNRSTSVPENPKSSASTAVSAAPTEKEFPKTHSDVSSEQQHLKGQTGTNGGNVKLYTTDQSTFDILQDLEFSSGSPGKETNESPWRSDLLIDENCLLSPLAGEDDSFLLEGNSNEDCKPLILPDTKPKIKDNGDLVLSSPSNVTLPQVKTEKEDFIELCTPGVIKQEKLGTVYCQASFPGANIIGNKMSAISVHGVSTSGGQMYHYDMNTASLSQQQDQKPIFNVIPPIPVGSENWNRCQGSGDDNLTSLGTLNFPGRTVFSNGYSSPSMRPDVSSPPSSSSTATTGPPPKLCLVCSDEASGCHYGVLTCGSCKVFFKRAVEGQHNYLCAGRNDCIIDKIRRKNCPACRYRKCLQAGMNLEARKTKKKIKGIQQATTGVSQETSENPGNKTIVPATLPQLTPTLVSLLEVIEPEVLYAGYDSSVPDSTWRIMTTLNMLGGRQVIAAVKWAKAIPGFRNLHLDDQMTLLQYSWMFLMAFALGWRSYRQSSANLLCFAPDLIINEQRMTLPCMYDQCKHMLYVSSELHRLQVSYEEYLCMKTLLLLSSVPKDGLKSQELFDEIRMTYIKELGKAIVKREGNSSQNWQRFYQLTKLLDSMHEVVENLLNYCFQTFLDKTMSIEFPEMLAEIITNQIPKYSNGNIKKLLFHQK
Chain of Cytochrome P450 3A4 (Homo sapiens) (P08684 whole entry, looked up): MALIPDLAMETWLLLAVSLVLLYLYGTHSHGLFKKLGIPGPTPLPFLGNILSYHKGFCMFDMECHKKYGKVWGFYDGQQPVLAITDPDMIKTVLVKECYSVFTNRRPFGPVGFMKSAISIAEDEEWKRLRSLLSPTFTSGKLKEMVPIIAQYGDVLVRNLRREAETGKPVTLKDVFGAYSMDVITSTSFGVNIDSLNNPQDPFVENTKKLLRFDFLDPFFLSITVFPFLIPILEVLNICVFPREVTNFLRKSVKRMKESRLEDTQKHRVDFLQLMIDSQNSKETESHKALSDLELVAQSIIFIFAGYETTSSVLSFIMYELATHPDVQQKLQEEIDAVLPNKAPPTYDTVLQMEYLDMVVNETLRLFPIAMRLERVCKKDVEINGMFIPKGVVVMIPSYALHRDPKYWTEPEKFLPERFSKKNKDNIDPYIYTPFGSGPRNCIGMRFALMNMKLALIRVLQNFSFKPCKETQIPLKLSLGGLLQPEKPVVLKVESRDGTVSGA
Chain of Cytochrome P450 1A2 (Homo sapiens) (P05177 whole entry, looked up): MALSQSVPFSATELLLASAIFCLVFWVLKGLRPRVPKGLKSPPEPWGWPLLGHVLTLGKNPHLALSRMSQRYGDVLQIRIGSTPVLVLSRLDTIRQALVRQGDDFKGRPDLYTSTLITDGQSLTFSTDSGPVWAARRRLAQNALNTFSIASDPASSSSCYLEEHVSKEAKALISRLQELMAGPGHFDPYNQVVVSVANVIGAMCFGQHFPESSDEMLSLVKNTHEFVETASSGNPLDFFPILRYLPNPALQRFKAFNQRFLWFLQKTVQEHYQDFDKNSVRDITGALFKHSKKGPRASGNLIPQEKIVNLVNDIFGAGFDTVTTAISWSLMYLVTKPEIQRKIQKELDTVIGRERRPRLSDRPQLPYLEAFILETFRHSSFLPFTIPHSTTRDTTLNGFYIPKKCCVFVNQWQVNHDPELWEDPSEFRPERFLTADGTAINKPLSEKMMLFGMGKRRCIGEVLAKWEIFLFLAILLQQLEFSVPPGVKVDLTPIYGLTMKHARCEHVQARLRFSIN
Chain of Cytochrome P450 2D6 (Homo sapiens) (P10635 whole entry, looked up): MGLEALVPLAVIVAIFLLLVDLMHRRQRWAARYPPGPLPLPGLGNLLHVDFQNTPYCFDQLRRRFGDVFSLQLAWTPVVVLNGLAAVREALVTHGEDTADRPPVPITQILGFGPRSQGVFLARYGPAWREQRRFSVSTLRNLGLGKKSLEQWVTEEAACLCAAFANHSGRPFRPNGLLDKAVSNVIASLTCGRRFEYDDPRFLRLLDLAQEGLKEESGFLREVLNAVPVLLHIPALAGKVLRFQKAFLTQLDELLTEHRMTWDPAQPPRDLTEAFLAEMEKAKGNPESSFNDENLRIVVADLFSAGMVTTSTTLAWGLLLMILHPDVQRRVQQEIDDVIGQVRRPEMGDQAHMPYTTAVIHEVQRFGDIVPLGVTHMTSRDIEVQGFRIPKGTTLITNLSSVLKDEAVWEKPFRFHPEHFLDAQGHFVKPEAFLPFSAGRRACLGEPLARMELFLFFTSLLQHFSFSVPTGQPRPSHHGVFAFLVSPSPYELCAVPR

For `COc1ccccc1CNc1cc(-c2cccnc2)ncn1`, the Potency in [1] is greater than 11.4 µM; in [3], 1 µM (active); in experiment [6], greater than 46 µM; in experiment [7] it was greater than 46 µM; in experiment [10], 0.631 µM (active); in experiment [12], 5.01 µM (active). Moreover, the results for the Potency in [13] and in experiment [14] were 25.1 µM (active) and 31.6 µM (active), respectively. Further, the activity change, negative = inhibition in [2] is -4.39%; in experiment [4] it was -5.01%. Also, the call in [5] and in experiment [11] was inactive. The Potency result in [8], in experiment [9] and in [15] was “inactive” throughout.
In the case of `COc1ccc2[nH]cc(CCNc3ncncc3-c3ccoc3)c2c1`, the Potency in experiment [1] was greater than 11.4 µM; in [7], greater than 46 µM; in experiment [13], 14.1 µM (active); in experiment [14], 15.8 µM (active). Besides, the activity change, negative = inhibition in experiment [4] is -12%. For the same molecule, the outcome in [5] was inactive. For the same molecule, the Potency entry in experiment [8], in experiment [9] and in experiment [15] was “inactive” each time.
With `Cc1nc2cnc(Oc3cccc(Cl)c3)nc2n(Cc2ccc(F)cc2)c1=O`, the Potency is greater than 11.4 µM in experiment [1] and greater than 9.22 µM in experiment [6]. In experiment [4], the activity change, negative = inhibition is -21.7%. In addition, in experiment [5], the result was inactive. Also, the Potency result in experiment [9], in experiment [13], in [14] and in experiment [16] was “inactive” throughout.
With `COc1cccc(Nc2ncc3ncc(=O)n(CCC#N)c3n2)c1`, the Potency in experiment [1] was greater than 11.4 µM; in [3], 1 µM (active); in [6] it was greater than 9.22 µM; in experiment [7] it was greater than 46 µM; in experiment [13], 6.31 µM (active); in experiment [14], 3.55 µM (active). Moreover, the activity change, negative = inhibition is -26.1% in [2] and -0.673% in [4]. For the same molecule, the result in experiment [5] and in experiment [11] was inactive. In addition, the Potency result in experiment [8], in experiment [9] and in [15] was “inactive” in each case.
`O=c1c(CCc2ccccc2)nc2cnc(N3CCNCC3)nc2n1-c1ccccc1`: the activity change, negative = inhibition was -11.6% in experiment [2] and 6.64% in [4]. In addition, the Potency in [3] is 15.8 µM (active); in [7], greater than 46 µM. In [5], the outcome was inactive. Besides, the Potency entry in experiment [8], in experiment [9], in experiment [13], in experiment [14] and in [15] was “inactive” each time.
In the case of `COc1ccccc1CNc1ccnc(-c2cccc(NS(C)(=O)=O)c2)n1`, the Potency in experiment [1] is greater than 11.4 µM; in experiment [6] it was greater than 46 µM; in experiment [7], greater than 46 µM; in [13], 28.2 µM (active); in experiment [14], 25.1 µM (active). Besides, the activity change, negative = inhibition in experiment [2] was -17.8%; in [4], 2.18%. Also, the molecule was classed as inactive in experiment [5]. The Potency result in [8] and in [9] was “inactive” in each case.
For `CS(=O)(=O)Nc1cccc(-c2nc(Nc3ccncc3)c3ccccc3n2)c1`, the Potency in experiment [1] was 7.2 µM (active); in [3] it was 0.631 µM (active); in [7] it was greater than 46 µM; in experiment [10] it was 3.98 µM (active); in experiment [17], 5.01 µM (active); in experiment [13], 12.6 µM (active). The Potency in [14] is 10 µM (active). Further, in experiment [2], the activity change, negative = inhibition is -17.9%. The result in experiment [5] and in experiment [11] was inactive. For the same molecule, the Potency result in [8] and in [15] was “inactive” throughout.
